# Test results: PubChem BioAssay (EPA / NIEHS)
# Inconclusive results are not listed. Calls of active or inactive are those of the source. How the source made its calls, unless noted: active means hit-call score of the fitted dose curve at least 0.9, where 1 is the maximum; inactive means score below 0.9.
# Legend:
# [1] = ACEA_ER_80hr: ACEA Biosciences xCELLigence Real-Time Cell Analysis on Estrogen Receptor Agonism for Proliferation (AID 2282667; active means hit-call score of the fitted dose curve at least 0.9, where 1 is the maximum); settings: T47D proliferation, impedance (xCELLigence), 80 h
# Procedure, shortened: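 T-47D cells monitored by electrical impedance (xCELLigence) with compound present throughout; 80 h timepoint, positive-direction fitting versus DMSO. Eight-point 1:4 dilutions from 100 uM final, duplicate plates.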
# [2] = ATG_CRE_CIS: Attagene CIS-FACTORIAL HepG2 Assay for human cAMP Responsive Element (CRE) binding protein 3 (AID 2282926); settings: HepG2 CRE cis-reporter, Attagene multiplexed mRNA; actives raise or lower the signal
# Procedure, shortened: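 Induced reporter mRNA from a CRE cis element, measured in HepG2 among many multiplexed units at 24 h. Detection used RT-PCR plus capillary electrophoresis of fluorescent fragments; DMSO served as negative control.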
# [3] = target: CCAAT/enhancer-binding protein beta (Homo sapiens) (UniProt P17676); assay: ATG_C_EBP_CIS: Attagene CIS-FACTORIAL HepG2 Assay for human CCAAT/Enhancer Binding Protein (C/EBP) beta (AID 2282927); settings: HepG2 Attagene cis-factorial transcription factor reporter; actives raise or lower the signal
# Procedure, shortened: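 RT-PCR/capillary electrophoresis fluorescence of reporter mRNA, 24 h post-dose, in HepG2 cells carrying transfected cis-promoter reporter units. Bidirectional curve fitting against DMSO baseline captures gain or loss of signal.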
# [4] = ATG_CMV_CIS: Attagene CIS-FACTORIAL HepG2 Assay for human CMV (Internal Marker) (AID 2282928); settings: HepG2 CMV promoter reporter, transcription factor profiling; actives raise or lower the signal;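 further: endpoint acts as a background internal control marker rather than a target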
# Procedure, shortened: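 Readout: fluorescent reporter cDNA fragments separated by capillary electrophoresis after RT-PCR and HpaI cut. Cells: HepG2 carrying transfected cis-promoter reporter constructs, dosed 24 h. Endpoint serves as background internal-marker control, fit bidirectionally versus DMSO.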
# [5] = ATG_DR4_LXR_CIS: Attagene CIS-FACTORIAL HepG2 Assay for human Liver X Receptor (LXR), DR4 submotif (AID 2282929); settings: HepG2 Attagene DR4 cis-reporter, mRNA transcription; actives raise or lower the signal
# Procedure, shortened: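 DR4 cis-reporter in HepG2, 24 h exposure. Detection: RT-PCR, 6-FAM labelling, CE fragment analysis. Endpoint fitted bidirectionally, DMSO = baseline.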
# [6] = target: Aryl hydrocarbon receptor (Homo sapiens) (UniProt P35869); assay: ATG_Ahr_CIS: Attagene CIS-FACTORIAL HepG2 Assay for human Aryl Hydrocarbon Receptor (Ahr) (AID 2282930); settings: HepG2 AhR cis-factorial reporter transcription; actives raise or lower the signal
# Procedure, shortened: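 HepG2 cells transiently transfected with cis-element-driven multiplexed reporter transcription units; endogenous transcription factor activity measured as reporter mRNA 24 h after dosing. RT-PCR, 6-FAM labelling, HpaI digestion, capillary electrophoresis; bidirectional fitting versus DMSO baseline.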
# [7] = ATG_AP_1_CIS: Attagene CIS-FACTORIAL HepG2 Assay for human Activator Protein 1 (AP-1) (AID 2282931); settings: HepG2 Attagene cis-factorial AP-1 reporter mRNA; actives raise or lower the signal
# Procedure, shortened: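 Cis-regulated reporter units transiently expressed in HepG2 report endogenous transcription-factor activity. Signal: reporter mRNA at 24 h, via RT-PCR and fluorescent capillary electrophoresis. Endpoint derived by bidirectional fitting, DMSO as negative control.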
# [8] = ATG_AP_2_CIS: Attagene CIS-FACTORIAL HepG2 Assay for human Activator Protein 2 (AP-2) (AID 2282932); settings: HepG2 AP-2 cis-reporter, Attagene transcription factor profiling; actives raise or lower the signal
# Procedure, shortened: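 Cells (HepG2) transfected with promoter-driven reporter constructs, treated 24 h. Total RNA reverse-transcribed, reporter cDNA PCR-amplified, FAM-labelled by primer extension, digested, resolved by capillary electrophoresis. Activity fitted both directions versus DMSO.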
# [9] = ATG_BRE_CIS: Attagene CIS-FACTORIAL HepG2 Assay for human Bone Morphogenetic Protein (BMP) Response Element (BRE) (AID 2282933); settings: HepG2 BMP response element reporter, Attagene transcription factor profiling; actives raise or lower the signal
# Procedure, shortened: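 Gain- or loss-of-signal was derived by bidirectional fitting against DMSO controls. The signal came from reporter mRNA, measured by RT-PCR and capillary electrophoresis, in HepG2 cells transiently carrying multiple reporter units and dosed for 24 h.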
# [10] = target: Retinoic acid receptor alpha (Homo sapiens) (UniProt P10276); assay: ATG_DR5_RAR_CIS: Attagene CIS-FACTORIAL HepG2 Assay for human Retinoic Acid Receptor Alpha (RARE), DR5 submotif (AID 2282934); settings: HepG2 Attagene cis-factorial RARE DR5 reporter, mRNA; actives raise or lower the signal
# Procedure, shortened: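 HepG2 cells transiently transfected with multiplexed reporter units under cis (DR5 RARE) promoters, so endogenous transcription factor activity is measured. After 24 h compound exposure, reporter mRNA is quantified by RT-PCR with fluorescent labelling and capillary electrophoresis; bidirectional fitting versus DMSO.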
# [11] = target: Transcription factor E2F1 (Homo sapiens) (UniProt Q01094); assay: ATG_E2F_CIS: Attagene CIS-FACTORIAL HepG2 Assay for human E2F Transcription Factor 1 (AID 2282935); settings: HepG2 Attagene cis-reporter, E2F reporter RNA transcripts; actives raise or lower the signal
# Procedure, shortened: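 First, HepG2 cells were transfected with reporter transcription units. Next, they were dosed for 24 h. Then RNA was isolated, converted to cDNA, PCR-amplified, FAM-labeled, HpaI-digested and analyzed by capillary electrophoresis.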
# [12] = ATG_M_61_CIS: Attagene CIS-FACTORIAL HepG2 Assay for M61 Transcription Factor (Internal Marker) (AID 2282937); settings: HepG2 Attagene CIS-FACTORIAL M61 internal marker reporter; actives raise or lower the signal
# Procedure, shortened: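 Background-control endpoint: HepG2 cells with cis-regulated reporter constructs, 24 h exposure, reporter mRNA detected via fluorescent primer extension and capillary electrophoresis; values from bidirectional fitting with DMSO baseline.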
# [13] = ATG_EGR_CIS: Attagene CIS-FACTORIAL HepG2 Assay for human Early Growth Response 1 (EGR1) (AID 2282938); settings: HepG2 Attagene CIS-FACTORIAL EGR reporter mRNA; actives raise or lower the signal
# Procedure, shortened: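 Endpoint derived by bidirectional fitting versus DMSO vehicle. Method: cis-promoter reporter units transfected into HepG2, 24 h dosing, RNA isolation, RT-PCR with 6-FAM primer extension and HpaI digestion, then capillary electrophoresis fluorescence detection.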
# [14] = ATG_M_19_CIS: Attagene CIS-FACTORIAL HepG2 Assay for M19 Transcription Factor (Internal Marker) (AID 2282939); settings: HepG2 Attagene CIS-FACTORIAL M19 internal marker reporter; actives raise or lower the signal
# Procedure, shortened: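 Following a 24 h exposure, RNA from transfected HepG2 cells was reverse-transcribed, PCR-amplified with reporter-specific primers, end-labelled with 6-FAM and HpaI-digested before capillary separation. Values represent gain or loss versus DMSO.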
# [15] = ATG_ERE_CIS: Attagene CIS-FACTORIAL HepG2 Assay for Estrogen Response Element (ERE) (AID 2282940); settings: HepG2 ERE cis-reporter, Attagene RNA transcript; actives raise or lower the signal
# Procedure, shortened: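 HepG2, transient cis-reporter units, 24 h exposure. RNA isolated, oligo(dT) RT, reporter-specific PCR, FAM extension, HpaI cut, CE detection. Gain/loss-of-signal vs DMSO.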
# [16] = ATG_Ets_CIS: Attagene CIS-FACTORIAL HepG2 Assay for human Erythroblast Transformation Specific (ETS) (AID 2282941); settings: HepG2 ETS cis-reporter transcription, actives raise or lower the signal
# Procedure, shortened: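 RT-PCR/capillary electrophoresis fluorescence read-out of reporter mRNA; HepG2 transient multi-reporter transfection; 24 h compound exposure; gain or loss of signal fitted bidirectionally relative to DMSO.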
# [17] = target: Hepatocyte nuclear factor 3-beta (Homo sapiens) (UniProt Q9Y261); assay: ATG_FoxA2_CIS: Attagene CIS-FACTORIAL HepG2 Assay for human Forkhead box A2 (FOXA2) (AID 2282942); settings: HepG2 cis-reporter transcription factor activity, 24 h; actives raise or lower the signal
# Procedure, shortened: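 Measured: reporter mRNA induction or loss in HepG2 transiently carrying multiple cis-regulated reporter units, 24 h after dosing. Quantified by RT-PCR plus capillary electrophoresis, normalised to DMSO.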
# [18] = ATG_FoxO_CIS: Attagene CIS-FACTORIAL HepG2 Assay for human Forkhead box O (FoxO) (AID 2282943); settings: HepG2 Attagene cis-reporter, FoxO element, mRNA; actives raise or lower the signal
# Procedure, shortened: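 HepG2 cells transiently transfected with cis-promoter-driven multiple reporter transcription units; 24 h after chemical dosing, reporter mRNA quantified by RT-PCR, fluorescent primer extension, HpaI digestion and capillary electrophoresis. Bidirectional fitting versus DMSO baseline.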
# [19] = ATG_GATA_CIS: Attagene CIS-FACTORIAL HepG2 Assay for human GATA Binding Protein (AID 2282944); settings: HepG2 GATA cis-element reporter, Attagene multiplex mRNA; actives raise or lower the signal
# Procedure, shortened: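 DMSO serves as negative control and baseline for bidirectional fitting of reporter mRNA changes. HepG2 cells bearing transiently transfected cis-promoter reporters were exposed 24 h; transcripts detected via RT-PCR and capillary electrophoresis.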
# [20] = ATG_E_Box_CIS: Attagene CIS-FACTORIAL HepG2 Assay for human Enhancer Box (E-box) (AID 2282936); settings: HepG2 E-box cis-reporter transcription, actives raise or lower the signal
# Procedure, shortened: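 Endogenous transcription factor activity was sensed in human HepG2 liver cells through transfected cis-promoter reporter units. After 24 h of dosing, total RNA was reverse-transcribed and reporter cDNA resolved by capillary electrophoresis.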
# CCAAT/enhancer-binding protein beta (Homo sapiens), sequence (P17676 whole entry, looked up): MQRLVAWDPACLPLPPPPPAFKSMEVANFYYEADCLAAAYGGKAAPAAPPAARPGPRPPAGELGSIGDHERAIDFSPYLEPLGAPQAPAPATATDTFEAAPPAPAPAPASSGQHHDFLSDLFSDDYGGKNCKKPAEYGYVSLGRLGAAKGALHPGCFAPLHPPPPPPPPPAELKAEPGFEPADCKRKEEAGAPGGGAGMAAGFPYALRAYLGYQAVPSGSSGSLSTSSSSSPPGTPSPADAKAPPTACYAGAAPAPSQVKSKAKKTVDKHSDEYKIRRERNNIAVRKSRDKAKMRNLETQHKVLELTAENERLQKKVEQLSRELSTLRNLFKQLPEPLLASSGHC
# Hepatocyte nuclear factor 3-beta (Homo sapiens), sequence (Q9Y261 whole entry, looked up): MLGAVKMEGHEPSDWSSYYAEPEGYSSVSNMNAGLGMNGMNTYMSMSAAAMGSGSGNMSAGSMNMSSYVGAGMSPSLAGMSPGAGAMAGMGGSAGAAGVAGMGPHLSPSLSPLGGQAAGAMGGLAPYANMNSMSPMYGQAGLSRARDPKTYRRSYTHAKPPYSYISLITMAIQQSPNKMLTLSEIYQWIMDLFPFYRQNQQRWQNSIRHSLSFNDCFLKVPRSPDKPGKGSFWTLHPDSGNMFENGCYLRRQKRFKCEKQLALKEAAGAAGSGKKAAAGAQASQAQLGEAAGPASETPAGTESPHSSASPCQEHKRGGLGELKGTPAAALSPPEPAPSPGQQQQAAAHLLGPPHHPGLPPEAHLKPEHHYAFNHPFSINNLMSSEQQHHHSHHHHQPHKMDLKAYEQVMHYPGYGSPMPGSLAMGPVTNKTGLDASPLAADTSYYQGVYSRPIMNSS
# Aryl hydrocarbon receptor (Homo sapiens), sequence (P35869 whole entry, looked up): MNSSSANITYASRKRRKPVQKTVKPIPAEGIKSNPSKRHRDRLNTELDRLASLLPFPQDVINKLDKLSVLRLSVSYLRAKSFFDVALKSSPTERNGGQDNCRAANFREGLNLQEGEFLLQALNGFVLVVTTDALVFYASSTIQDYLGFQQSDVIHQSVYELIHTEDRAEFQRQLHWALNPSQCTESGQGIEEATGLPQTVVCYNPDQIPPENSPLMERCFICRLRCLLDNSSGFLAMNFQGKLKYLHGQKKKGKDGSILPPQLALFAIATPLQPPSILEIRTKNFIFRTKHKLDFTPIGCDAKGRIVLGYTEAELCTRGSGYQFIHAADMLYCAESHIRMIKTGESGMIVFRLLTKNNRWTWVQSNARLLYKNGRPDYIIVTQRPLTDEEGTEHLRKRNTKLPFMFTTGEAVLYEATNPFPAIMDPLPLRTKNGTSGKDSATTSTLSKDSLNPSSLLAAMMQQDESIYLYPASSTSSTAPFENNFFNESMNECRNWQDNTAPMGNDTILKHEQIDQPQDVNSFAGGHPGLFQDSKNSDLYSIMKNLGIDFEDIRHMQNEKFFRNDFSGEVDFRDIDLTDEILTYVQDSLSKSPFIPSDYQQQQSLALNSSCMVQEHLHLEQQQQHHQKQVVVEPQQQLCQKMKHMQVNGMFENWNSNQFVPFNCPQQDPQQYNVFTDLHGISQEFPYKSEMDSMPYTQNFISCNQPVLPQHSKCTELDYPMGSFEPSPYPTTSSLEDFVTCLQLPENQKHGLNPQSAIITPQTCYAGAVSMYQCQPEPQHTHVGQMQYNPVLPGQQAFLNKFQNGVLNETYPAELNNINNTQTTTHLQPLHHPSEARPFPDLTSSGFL
# Transcription factor E2F1 (Homo sapiens), sequence (Q01094 whole entry, looked up): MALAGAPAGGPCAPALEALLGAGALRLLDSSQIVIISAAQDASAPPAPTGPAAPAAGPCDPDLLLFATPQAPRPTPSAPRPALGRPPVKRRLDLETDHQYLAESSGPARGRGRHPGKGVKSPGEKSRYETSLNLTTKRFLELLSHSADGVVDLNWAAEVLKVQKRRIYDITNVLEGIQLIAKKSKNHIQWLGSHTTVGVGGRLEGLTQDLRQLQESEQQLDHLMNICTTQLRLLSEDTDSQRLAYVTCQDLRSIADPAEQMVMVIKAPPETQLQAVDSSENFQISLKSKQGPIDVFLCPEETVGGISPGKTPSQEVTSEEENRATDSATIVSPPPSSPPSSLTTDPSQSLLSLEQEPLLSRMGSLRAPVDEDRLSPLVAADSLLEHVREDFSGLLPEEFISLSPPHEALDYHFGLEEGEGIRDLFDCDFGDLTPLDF
# Retinoic acid receptor alpha (Homo sapiens), sequence (P10276 whole entry, looked up): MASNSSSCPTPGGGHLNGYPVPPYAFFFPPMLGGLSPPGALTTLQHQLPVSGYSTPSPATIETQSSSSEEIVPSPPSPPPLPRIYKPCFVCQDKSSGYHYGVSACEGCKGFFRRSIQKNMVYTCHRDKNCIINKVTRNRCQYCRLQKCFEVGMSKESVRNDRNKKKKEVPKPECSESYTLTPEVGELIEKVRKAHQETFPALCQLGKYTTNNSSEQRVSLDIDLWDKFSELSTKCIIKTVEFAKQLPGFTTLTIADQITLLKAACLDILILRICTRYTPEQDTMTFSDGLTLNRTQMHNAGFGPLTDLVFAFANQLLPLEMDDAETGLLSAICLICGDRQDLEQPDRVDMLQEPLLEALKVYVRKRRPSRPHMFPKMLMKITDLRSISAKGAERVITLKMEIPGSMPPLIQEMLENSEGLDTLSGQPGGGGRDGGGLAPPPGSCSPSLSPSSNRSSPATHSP
smiles,measurement,setting,value
CCC(=O)OC(C)c1ccccc1 (stereo unspecified),outcome,[1],inactive
same,outcome,[2],inactive
same,outcome,[3],inactive
same,outcome,[4],inactive
same,outcome,[5],inactive
same,outcome,[6],inactive
same,outcome,[7],inactive
same,outcome,[8],inactive
same,outcome,[9],inactive
same,outcome,[10],inactive
same,outcome,[11],inactive
same,outcome,[12],inactive
same,outcome,[13],inactive
same,outcome,[14],inactive
same,outcome,[15],inactive
same,outcome,[16],inactive
same,outcome,[17],inactive
same,outcome,[18],inactive
same,outcome,[19],inactive
CCOCN(C(=O)CS(=O)(=O)O)c1c(C)cccc1CC,outcome,[1],inactive
same,outcome,[2],inactive
same,outcome,[3],inactive
same,outcome,[4],inactive
same,outcome,[5],inactive
same,outcome,[6],inactive
same,outcome,[7],inactive
same,outcome,[8],inactive
same,outcome,[9],inactive
same,outcome,[10],inactive
same,outcome,[11],inactive
same,outcome,[12],inactive
same,outcome,[13],inactive
same,outcome,[14],inactive
same,outcome,[15],inactive
same,outcome,[16],inactive
same,outcome,[17],inactive
same,outcome,[18],inactive
same,outcome,[19],inactive
CC1=CC2C3C=CC(C3)C2C1C (stereo unspecified),outcome,[1],inactive
same,outcome,[2],inactive
same,AC50,[3],100 µM (active)
same,outcome,[4],inactive
same,outcome,[5],inactive
same,outcome,[7],inactive
same,outcome,[8],inactive
same,outcome,[9],inactive
same,outcome,[10],inactive
same,AC50,[11],29.9 µM (active)
same,outcome,[12],inactive
same,outcome,[13],inactive
same,outcome,[14],inactive
same,outcome,[15],inactive
same,outcome,[16],inactive
same,outcome,[17],inactive
same,outcome,[18],inactive
same,outcome,[19],inactive
C=C(C)CCCC,outcome,[1],inactive
same,outcome,[2],inactive
same,outcome,[3],inactive
same,outcome,[4],inactive
same,outcome,[5],inactive
same,outcome,[6],inactive
same,outcome,[7],inactive
same,outcome,[8],inactive
same,outcome,[9],inactive
same,outcome,[10],inactive
same,outcome,[11],inactive
same,outcome,[12],inactive
same,outcome,[13],inactive
same,outcome,[14],inactive
same,outcome,[15],inactive
same,outcome,[16],inactive
same,outcome,[17],inactive
same,outcome,[18],inactive
same,outcome,[19],inactive
N#CCCOCCC#N,outcome,[1],inactive
same,outcome,[2],inactive
same,outcome,[3],inactive
same,outcome,[4],inactive
same,outcome,[5],inactive
same,outcome,[7],inactive
same,outcome,[8],inactive
same,outcome,[9],inactive
same,outcome,[10],inactive
same,outcome,[11],inactive
same,outcome,[20],inactive
same,outcome,[12],inactive
same,outcome,[13],inactive
same,outcome,[14],inactive
same,outcome,[15],inactive
same,outcome,[16],inactive
same,outcome,[17],inactive
same,outcome,[18],inactive
same,outcome,[19],inactive
OCCCc1cccnc1,outcome,[1],inactive
same,outcome,[2],inactive
same,outcome,[3],inactive
same,outcome,[4],inactive
same,outcome,[5],inactive
same,outcome,[6],inactive
same,outcome,[7],inactive
same,outcome,[8],inactive
same,outcome,[9],inactive
same,outcome,[10],inactive
same,outcome,[11],inactive
same,outcome,[20],inactive
same,outcome,[12],inactive
same,outcome,[13],inactive
same,outcome,[14],inactive
same,outcome,[16],inactive
same,outcome,[17],inactive
same,outcome,[18],inactive
same,outcome,[19],inactive
OCCC(O)CO (stereo unspecified),outcome,[1],inactive
same,outcome,[2],inactive
same,outcome,[3],inactive
same,outcome,[4],inactive
same,outcome,[5],inactive
same,outcome,[6],inactive
same,outcome,[7],inactive
same,outcome,[8],inactive
same,outcome,[9],inactive
same,outcome,[10],inactive
same,outcome,[11],inactive
same,outcome,[20],inactive
same,outcome,[12],inactive
same,outcome,[13],inactive
same,outcome,[14],inactive
same,outcome,[16],inactive
same,outcome,[18],inactive
same,outcome,[19],inactive
